# Reference: PubChem BioAssay (NCATS)
# Where “and” joins values, the source holds several entries; their conditions need not be identical. Identical values can stand only once. Results filed as inconclusive are left out. Some structures have more than one record in an assay (separate samples or runs), and their calls can disagree. Calls of active or inactive are those of the source. Unless noted, the call rests on the fitted dose curve.
# Columns and labels:
# [1] = AP1 Signaling Pathway (AID 357; active means well fitted curve in either direction with a large enough effect, not every such curve was filed as active; further: on the % scale 0 is the no-effect control and ±100 the full control effect); settings: ME-180 (cervical carcinoma) AP-1-bla reporter, EGF-induced, beta-lactamase ratio, 5 h
# Summary of the method: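 AP-1-bla ME-180 cells with beta-lactamase reporter under AP-1 response element, stimulated with EC50 EGF; compounds titrated, 5 hours at 37 degrees Celsius. CCF4 read at 460/530 nm ratio; positive and negative modulators judged by AC50.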
# [2] = NFAT Signaling Pathway (AID 444; active means well fitted curve in either direction with a large enough effect, not every such curve was filed as active;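 further: carbachol stimulus at about its EC50 of 1 µM final; on the % scale 0 is the no-effect control and ±100 the full control effect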); settings: Jurkat NFAT-bla M1, carbachol, beta-lactamase ratio, 5 h
# Summary of the method: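 Jurkat cells carrying an NFAT-driven β-lactamase reporter and co-transfected muscarinic M1 receptor were treated with compound plus carbachol (1 uM final, an EC50 level) for 5 h at 37 °C. CCF4 loading followed for 1 h at RT; 460/530 nm ratio gave %activity.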
# [3] = biological target: Cytochrome P450 1A2 (Homo sapiens) (UniProt P05177); assay: p450-cyp1a2 (AID 410); settings: recombinant CYP1A2, luciferin-ME demethylation, luminescence; series mostly up to 57 µM; further: potency means the concentration at half of the fitted maximal effect;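 on activity change, negative = inhibition: -100% = full effect of reference inhibitor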
# Chain of Cytochrome P450 1A2 (Homo sapiens) (P05177 whole entry, looked up): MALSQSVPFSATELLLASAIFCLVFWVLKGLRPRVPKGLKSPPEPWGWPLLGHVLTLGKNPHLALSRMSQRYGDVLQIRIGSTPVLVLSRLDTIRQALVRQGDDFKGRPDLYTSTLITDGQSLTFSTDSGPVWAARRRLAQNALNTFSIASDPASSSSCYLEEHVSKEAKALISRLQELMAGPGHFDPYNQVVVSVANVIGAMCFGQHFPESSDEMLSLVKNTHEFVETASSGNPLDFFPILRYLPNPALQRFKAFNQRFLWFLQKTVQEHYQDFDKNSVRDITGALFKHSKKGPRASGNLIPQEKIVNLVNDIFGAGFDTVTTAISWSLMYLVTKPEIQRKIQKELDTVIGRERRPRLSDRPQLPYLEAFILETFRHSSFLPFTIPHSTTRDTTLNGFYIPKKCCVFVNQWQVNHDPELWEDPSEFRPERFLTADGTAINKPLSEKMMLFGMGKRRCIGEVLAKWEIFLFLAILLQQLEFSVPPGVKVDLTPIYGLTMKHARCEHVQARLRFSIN
# Summary of the method: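 Inhibition was calculated relative to 57 uM furafylline (full inhibition). The reaction used human CYP1A2 at 20nM with Luciferin-ME at its Km, 100uM, driven by an NADPH-regenerating system for 60 min at room temperature.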
# [4] = Cell Viability - Hek293 (AID 427;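 active means compounds whose dose-response curve shows a full or clear partial loss of cell viability, called from curve shape rather than a numeric limit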;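 further: potency means the concentration at half of the fitted maximal effect; cells exposed to compound for 40 hours at 37 °C before reading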); settings: qHTS
# Summary of the method: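 qHTS, human embryonic kidney (adenovirus-transformed) cells; 40 hr cpd, 37 °C; CellTiter-Glo ATP luminescence. Norm: DMSO = 0, 100 uM tamoxifen = 100% inhibition. Hill-fit AC50.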
# [5] = Cell Viability - SK-N-SH (AID 435); settings: SK-N-SH neuroblastoma cell viability qHTS;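 further: potency means the concentration at half of the fitted maximal effect; compound exposure lasted 40 h at 37 °C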
# Summary of the method: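 SK-N-SH neuroblastoma cells (1500/well) treated 40 h at 37 °C in complete medium; viability read as cellular ATP by CellTiter-Glo luminescence. Normalized to DMSO and 100 uM tamoxifen; AC50 from Hill fits of qHTS concentration-response.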
# [6] = Cell Viability - BJ (AID 421); settings: BJ fibroblast viability, qHTS;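 further: potency means the concentration at half of the fitted maximal effect; cells exposed to compound for 40 hours at 37 °C before readout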
# Summary of the method: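 Cytotoxicity in human BJ foreskin fibroblasts is scored as loss of cellular ATP after a 40-hour exposure, measured by luciferase luminescence. Controls are DMSO and 100 uM tamoxifen.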
# [7] = Cell Viability - Jurkat (AID 426;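 active means dose-dependent loss of cell ATP signal giving a full or clear fitted curve, ranked by lower potency value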;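 further: potency means the concentration at half of the fitted maximal effect; cells exposed to compound for 40 hours at 37 °C before ATP read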); settings: qHTS
# Summary of the method: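 Seed 5000 Jurkat E6-1 cells/well; add compound; incubate 40 hr at 37 °C; add CellTiter-Glo; wait 20 min at room temperature; read luminescence. Fit concentration-response with Hill equation for AC50.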
# [8] = Cell Viability - HepG2 (AID 433); settings: qHTS;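 further: potency means the concentration at half of the fitted maximal effect; cells exposed to compound for 40 hours; potency for ATP loss meaning cytotoxicity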
# Summary of the method: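 HepG2 cells, 1500 per well, treated 40 hr at 37 °C in complete medium; viability from intracellular ATP by CellTiter-Glo luminescence. Normalized to DMSO and 100 uM tamoxifen; AC50 from Hill fit of qHTS concentration-response.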
# [9] = Cell Viability - MRC5 (AID 434); settings: MRC5 lung fibroblast viability, qHTS;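 further: potency means the concentration at half of the fitted maximal effect; cells exposed to compound for 40 hours at 37 °C; potency reflects cytotoxicity seen as loss of intracellular ATP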
# Summary of the method: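 MRC5 normal human lung fibroblasts (1500/well) were treated with compounds for 40 hr at 37 °C in complete medium, and viable cells were measured as intracellular ATP by CellTiter-Glo luminescence. AC50 came from Hill fits, normalized to DMSO and 100 uM tamoxifen.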
smiles,measurement,setting,value
COCCOC(=O)C1=C(C)NC(C)=C(C(=O)OC(C)C)C1c1cccc([N+](=O)[O-])c1 (centres undefined),"activity change, negative = inhibition",[1]; at 17.2 µM (top of the series),-20.8% (inactive)
same,"activity change, negative = inhibition",[2]; at 17.2 µM (top of the series),-7.25% (inactive)
COc1ccc([C@@H]2Sc3ccccc3N(CCN(C)C)C(=O)[C@@H]2OC(C)=O)cc1,"activity change, negative = inhibition",[1]; at 17.2 µM (top of the series),23.2% (inactive)
same,Potency,[3],inactive
CCCN(CCC)CCc1cccc2c1CC(=O)N2,"activity change, negative = inhibition",[1]; at 38 µM (top of the series),3.44% (inactive)
same,Potency,[3],inactive
Nc1nc(N)c2nc(-c3ccccc3)c(N)nc2n1,Potency,[4],18 µM (active)
same,Potency,[5],66.1 µM (active)
CCCCNc1ccc(C(=O)OCCN(C)C)cc1,"activity change, negative = inhibition",[2]; at 17.2 µM (top of the series),-27.7% (inactive)
CN(C)CCN(Cc1cccs1)c1ccccn1,Potency,[3],inactive and 12.6 µM (active)
CCOC(=O)c1cnc2c(cnn2CC)c1NN=C(C)C,Potency,[3],501 nM (active) and 126 nM (active)
same,"activity change, negative = inhibition",[2]; at 38 µM (top of the series),6.94% (inactive)
CN(C)CCOC(=O)COc1ccc(Cl)cc1,Potency,[3],15.8 µM (active) and 10 µM (active)
same,"activity change, negative = inhibition",[2]; at 17.2 µM (top of the series),0.868% (inactive)
same,"activity change, negative = inhibition",[2]; at 38 µM (top of the series),7.1% (inactive)
CCCCCCCC/C=C\CCCCCCCC(=O)NCc1ccc(O)c(OC)c1,Potency,[3],20 µM (active)
CCN(CC)CCOCCOC(=O)C1(c2ccccc2)CCCC1,Potency,[3],12.6 µM (active)
Cc1ccc(Cl)c(Nc2ccccc2C(=O)O)c1Cl,Potency,[3],inactive
same,"activity change, negative = inhibition",[2]; at 17.2 µM (top of the series),-24% (inactive) and 22.1% (inactive)
same,"activity change, negative = inhibition",[2]; at 38 µM (top of the series),0.114% (inactive)
O=C(CCNNC(=O)c1ccncc1)NCc1ccccc1,Potency,[3],31.6 µM (active) and 12.6 µM (active)
same,"activity change, negative = inhibition",[2]; at 17.2 µM (top of the series),-23.8% (inactive) and -5.87% (inactive)
same,"activity change, negative = inhibition",[2]; at 38 µM (top of the series),4.78% (inactive)
COc1ccc(CN(CCN(C)C)c2ccccn2)cc1,Potency,[3],inactive
same,Potency,[6],> 92 µM (inactive)
same,Potency,[7],> 92 µM (inactive)
same,Potency,[4],> 92 µM (inactive)
same,Potency,[8],> 92 µM (inactive)
same,Potency,[9],> 92 µM (inactive)
same,Potency,[5],> 92 µM (inactive)
same,"activity change, negative = inhibition",[2]; at 17.2 µM (top of the series),-25.9% (inactive) and -22.5% (inactive)
same,"activity change, negative = inhibition",[2]; at 38 µM (top of the series),-21.9% (inactive)
COC(=O)[C@H]1[C@H]2C[C@@H]3c4[nH]c5cc(OC)ccc5c4CCN3C[C@H]2C[C@@H](OC(=O)c2cc(OC)c(OC)c(OC)c2)[C@@H]1OC,Potency,[7],35.9 µM (active)
same,Potency,[5],46.3 µM (active)
CCN(CC)CC(=O)Nc1c(C)cccc1C,"activity change, negative = inhibition",[2]; at 17.2 µM (top of the series),-9.77% (inactive) and 9.98% (inactive) and -29.3% (inactive)
same,"activity change, negative = inhibition",[2]; at 38 µM (top of the series),0.823% (inactive)
C#CCN(C)CCCOc1ccc(Cl)cc1Cl,Potency,[3],631 nM (active) and 158 nM (active)
same,"activity change, negative = inhibition",[2]; at 17.2 µM (top of the series),-4.25% (inactive)
same,"activity change, negative = inhibition",[2]; at 38 µM (top of the series),-1.82% (inactive)
CCC(=O)c1ccc2c(c1)N(CCCN(C)C)c1ccccc1S2,Potency,[3],0.631 µM (active)
same,"activity change, negative = inhibition",[2]; at 38 µM (top of the series),-89.3% (active)
COCC(=O)O[C@]1(CCN(C)CCCc2nc3ccccc3[nH]2)CCc2cc(F)ccc2[C@@H]1C(C)C,Potency,[3],31.6 µM (active)
same,"activity change, negative = inhibition",[2]; at 38 µM (top of the series),-15.7% (inactive)
CCO/C([O-])=N/c1c[n+](N2CCOCC2)no1,Potency,[3],inactive
same,"activity change, negative = inhibition",[2]; at 17.2 µM (top of the series),-13.9% (inactive) and -20.6% (inactive)
same,"activity change, negative = inhibition",[2]; at 38 µM (top of the series),-9.67% (inactive)
CCCCOCCOCCOCc1cc2c(cc1CCC)OCO2,Potency,[6],> 92 µM (inactive)
same,Potency,[7],> 92 µM (inactive)
same,Potency,[4],> 92 µM (inactive)
same,Potency,[8],> 92 µM (inactive)
same,Potency,[9],> 92 µM (inactive)
same,Potency,[5],> 92 µM (inactive)
O=c1[nH]c(=O)n([C@H]2C[C@H](O)[C@@H](CO)O2)cc1Br,Potency,[6],> 92 µM (inactive)
same,Potency,[4],> 92 µM (inactive)
same,Potency,[8],> 92 µM (inactive)
same,Potency,[9],> 92 µM (inactive)
same,Potency,[5],> 92 µM (inactive)
O=C(O)CCCCCCCC(=O)O,Potency,[3],inactive
same,"activity change, negative = inhibition",[2]; at 38 µM (top of the series),-0.521% (inactive)
Nc1ncn([C@@H]2O[C@H](CO)[C@@H](O)[C@H]2O)c(=O)n1,Potency,[6],> 92 µM (inactive)
same,Potency,[7],1.01 µM (active)
same,Potency,[4],6.9 µM (active)
same,Potency,[8],> 92 µM (inactive)
same,Potency,[5],16.6 µM (active)
NC(=Nc1ccccc1)Nc1ccccc1,Potency,[6],> 92 µM (inactive)
same,Potency,[7],> 92 µM (inactive)
same,Potency,[4],> 92 µM (inactive)
same,Potency,[8],> 92 µM (inactive)
same,Potency,[9],> 92 µM (inactive)
same,Potency,[5],> 92 µM (inactive)
CN(C)CCCN1c2ccccc2Sc2ccc(C(F)(F)F)cc21,Potency,[3],1.58 µM (active) and 794 nM (active)
same,"activity change, negative = inhibition",[2]; at 17.2 µM (top of the series),-88.2% (active)
C[C@]12CCC(=O)C=C1CC[C@@H]1[C@@H]2CC[C@@]2(C)[C@H]1CC[C@]2(O)C(=O)CO,"activity change, negative = inhibition",[2]; at 17.2 µM (top of the series),2.94% (inactive)
Cc1nc2ccccn2c(=O)c1CCN1CCC(C(=O)c2ccc(F)cc2)CC1,Potency,[3],inactive
